The campaign covered roughly 230,000 compounds. About 1,500 (0.65%) were called active. A call without a number means that no potency is given here. Not shown: some 3% with an inconclusive outcome. The call rests on the fitted dose curve; in most records, active means well fitted inhibition curve with a large enough effect; inconclusive means small, poorly fitted or top-dose-only effect; inactive means no such curve, though single readings can be large or run the other way. For the sample, actives were picked, then their nearest neighbours and some compounds at random.
Potency means the concentration at half of the fitted maximal effect.

Lethal(3)malignant brain tumor-like protein 1 (Homo sapiens), sequence (Q9Y468 whole entry, looked up): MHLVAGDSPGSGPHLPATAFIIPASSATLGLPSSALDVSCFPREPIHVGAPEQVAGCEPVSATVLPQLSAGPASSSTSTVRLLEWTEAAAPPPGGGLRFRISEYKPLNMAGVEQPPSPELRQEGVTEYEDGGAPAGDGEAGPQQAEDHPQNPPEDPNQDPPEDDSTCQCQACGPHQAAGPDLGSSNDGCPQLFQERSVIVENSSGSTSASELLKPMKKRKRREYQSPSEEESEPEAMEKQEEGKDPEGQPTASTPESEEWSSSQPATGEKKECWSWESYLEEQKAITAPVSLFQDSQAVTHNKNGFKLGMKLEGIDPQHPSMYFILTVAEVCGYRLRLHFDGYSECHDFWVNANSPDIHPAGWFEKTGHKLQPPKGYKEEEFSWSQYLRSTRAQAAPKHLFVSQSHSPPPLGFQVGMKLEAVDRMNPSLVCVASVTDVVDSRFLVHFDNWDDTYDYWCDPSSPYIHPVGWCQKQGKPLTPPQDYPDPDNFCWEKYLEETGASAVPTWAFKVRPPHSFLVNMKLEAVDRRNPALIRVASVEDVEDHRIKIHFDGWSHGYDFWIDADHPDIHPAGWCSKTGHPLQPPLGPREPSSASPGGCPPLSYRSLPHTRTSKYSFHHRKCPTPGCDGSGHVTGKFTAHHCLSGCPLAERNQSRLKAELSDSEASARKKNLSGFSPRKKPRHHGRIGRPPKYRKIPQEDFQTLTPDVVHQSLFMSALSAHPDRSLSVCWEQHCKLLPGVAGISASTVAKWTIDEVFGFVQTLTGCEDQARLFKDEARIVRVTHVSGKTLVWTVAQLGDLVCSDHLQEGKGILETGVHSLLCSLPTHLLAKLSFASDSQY

This assay addresses Lethal(3)malignant brain tumor-like protein 1 (Homo sapiens) (UniProt Q9Y468). Briefly: qHTS Assay for the Inhibitors of L3MBTL1. Further: nearly all actives have a fitted effect of over 60% in size. The settings on record: AlphaScreen L3MBTL1–H3K9me1 peptide binding; series mostly up to 57.1 µM. The text has this:
The histone code is comprised of many post-translational modifications that occur mainly in histone tail peptides. The identity and location of these marks are read by a variety of histone binding proteins that are emerging as important regulators of cellular differentiation and development and are increasingly being implicated in numerous disease states. Small molecule probes that disrupt the interaction between histone binding proteins and chromatin would enable a systematic chemical biology study of proteins that read the histone code and could potentially reveal new targets for drug discovery. However, no such small molecules are known. This dearth of quality molecular probes can largely be attributed to the novelty of the target class and the lack of screening assays. This proposal details the development of the first high-throughput screening assay for the discovery of inhibitors of methyl-lysine binding proteins and how it can be be used to initiate a full-scale discovery effort for antagonists of histone binding proteins. Specifically, this work focuses on an AlphaScreen(tm)-based HTS assay for Malignant Brain Tumor (MBT) domain-containing proteins, which bind to the lower methylation states of lysine residues present in histone tail peptides.
To each well, 2 uL of L3MBTL1 protein (final 50 nM) and 1 uL biotinylated histone peptide monomethylated at Lys9 [b-AHA-H3(1-15)K9me1] (final 75 nM) was added using a nanoliter dispenser. Formation of a protein-peptide complex proceeded at room temperature for 30 min. A Kalypsys pin-tool was employed to transfer 23 nL of library compound solution in DMSO to each well. Cefsulodin, found in a pilot screen of the LOPAC library to be a weak inhibitor of L3MBTL1 binding, was used as an intraplate control with a 16-point titration in duplicate. Following a 30 min incubation of the protein-peptide complex with compounds at room temperature, a mixture of 40 ug/mL each streptavidin-coated donor and nickel chelate acceptor AlphaScreen beads (final 10 ug/mL) was added in a 1 uL dispense for a final volume of 4 uL. Plates were incubated, protected from the light for 30 min at room temperature. Microplates were then be read on an EnVision multilabel plate reader using the 1,536 plate HTS AlphaScreen aperture (excitation time 80 ms, measurement time 240 ms).
For orientation: qHTS replaces the single test concentration by a dilution series.
Consider `O=C1CSc2ccc(C(=O)NCc3ccccn3)cc2N1`, for which the Potency entry is “inactive”.
Regarding `COc1ccc(NC(=O)Nc2cccc3cccnc23)cc1`, the Potency entry is “inactive”.
As to `Cn1nnnc1SCC(=O)Nc1cccc(S(=O)(=O)N2CCCCC2)c1`, the Potency entry is “inactive”.
In the case of `CC(Cc1ccccc1)C(=O)N(C)Cc1ccccc1` (centres undefined), the Potency result is “inactive”.
On to `O=C(Cc1ccc(S(=O)(=O)N2CCOCC2)s1)N1CCN(c2ccc(C(F)(F)F)cc2[N+](=O)[O-])CC1`, for which the Potency entry is “inactive”.
On the same count and under the same terms, under `Cc1ccc(OCC(=O)NC(C)c2ccccc2)cc1C` (centres undefined) stands “inactive”; under `N#Cc1ccccc1CN1C(=O)S/C(=C/c2cccn2-c2cccc(C(=O)O)c2)C1=O`, 22.4 µM (active); under `COc1ccccc1C(CNC(=O)c1cccc(S(=O)(=O)Nc2ccc(F)cc2)c1)N(C)C` (centres undefined), “inactive”.
As to `CC(C)(C)c1ccc(NC(=O)NCc2ccco2)cc1`, the Potency entry is “inactive”.
As for `CC(=O)N(O)CCCCCNC(=O)CCC(=O)N(O)CCCCCNC(=O)CCC(=O)N(O)CCCCCNC(=O)CCC(=O)O`, the Potency entry was “inactive”.
Take `O=C(Nc1ncccc1O)c1ccc(C(=O)c2ccccc2)cc1`: the Potency result was “inactive”.
For the molecule `CCOC(=O)c1cn[nH]c1NC(=S)Nc1ccccc1`, the Potency entry is “inactive”.
Take `Cc1cc([N+](=O)[O-])ccc1NC(=O)c1ccc(NC(=O)C(C)C)cc1`: the activity, negative = inhibition was -0.242% [at 11.4 µM] (inactive).
For `CCOC(=O)C(Cc1ccc(N)cc1)N1C(=O)c2ccccc2C1=O` (centres undefined), the Potency result was “inactive”.
`Cc1cc(C(=O)COc2ccccc2Cl)c(C)n1C1CC1`: the Potency entry was “inactive”.
For the molecule `COc1ccc(Cc2nnc(NC(=O)Cc3cccs3)s2)cc1`, the Potency was 4.47 µM (active).
On the same count and under the same terms, to `C=CCOc1c(Br)cc(/C=N\n2nnnc2N)cc1OC` belongs “inactive”; to `COc1ccc(S(=O)(=O)N2CCCCC2)cc1NC(=O)COc1ccccc1`, “inactive”.
`CCOc1ccc(C(=O)Nc2ccncc2)cc1`: the Potency entry was “inactive”.
Consider `Cc1ccsc1C(=O)N/N=C/c1ccc([N+](=O)[O-])cc1`, for which the Potency entry is “inactive”.
Still for that read-out and setting: to `CC(=O)Nc1ccc(C(=O)Nc2cccc(S(=O)(=O)NC3=NCCC3)c2)cc1` belongs “inactive”.
Turning to `CC(=O)C[C@H](O)CC(=O)[C@@H]1OC(=O)[C@@H](C)C/C=C\Cc2ccccc21`, the Potency result was “inactive”.
`Cc1cc(=O)[nH]c(Nc2cccc(Br)c2)n1`: the Potency entry was “inactive”.
In the case of `CCN(CC)C(CNC(=O)CSc1nnnn1-c1cccc(F)c1)c1ccco1` (centres undefined), the Potency result was “inactive”.
On the same count and under the same terms, under `C1=C(N2CCOCC2)/C(=C/c2nc3ccccc3[nH]2)CC1` stands 25.1 µM (active); under `COCCCn1c2nc3ccccc3nc2c2c(=O)n(Cc3ccc(Cl)cc3)c(C)nc21`, “inactive”; under `CCn1c(=S)[nH]c2cc(S(=O)(=O)N3CCOCC3)ccc21`, “inactive”.
As to `CC(NC(=O)c1ccccc1C(=O)O)c1ccc(-n2ccnc2)cc1` (centres undefined), the Potency entry is “inactive”.
The same measure, in the same setting: to `Cc1ccc(/C=C/C(=O)Nc2ccc([N+](=O)[O-])c(NC(=O)/C=C/c3ccc(C)o3)c2)o1` belongs 22.4 µM (active).
With `O=C(COC(=O)COc1cc(Cl)c(Cl)cc1Cl)NC1CC1`, the Potency entry is “inactive”.
As to `O=C(CCC1CCCCC1)Nc1cc(C(F)(F)F)ccc1N1CCOCC1`, the Potency result is “inactive”.
With `Oc1ccc(N=Cc2sc3ccccc3c2Cl)cc1`, the Potency is 31.6 µM (active).
Still for that read-out and setting: to `CC(C)(C)OC(=O)NCCCCCNC(=O)c1nc[nH]c1C(=O)NCc1ccccc1` belongs “inactive”; to `CC(=O)c1c(C)n(-c2ccc(C)cc2)c2ccc(O)cc12`, “inactive”; to `Cc1nc2ccccc2c(=O)n1Cc1ccc([N+](=O)[O-])cc1`, “inactive”.
Regarding `Cc1ccc(S(=O)(=O)NC[C@H]2O[C@@H](n3cnc4c(N)ncnc43)[C@H](O)[C@@H]2O)s1`, the Potency result is “inactive”.
In the case of `O=C(NCc1ccccn1)c1ccc2nc(-c3ccco3)c(-c3ccco3)nc2c1`, the Potency was 3.55 µM (active).
As to `Cc1cccc(N=C2SC(C)CN2C(=O)CN2C(=O)NC3(CCCC3)C2=O)c1` (centres undefined), the Potency entry was “inactive”.
Take `Cc1ccc(Cn2c(C)nc3c(c2=O)c2nc4ccccc4nc2n3Cc2ccco2)cc1`: the Potency is 17.8 µM (active).
In the case of `CCNC(=O)N(CC)C[C@H]1N[C@@](CC)(C(=O)OC)[C@H]2C(=O)N(Cc3ccccc3)C(=O)[C@@H]12`, the Potency entry is “inactive”.
With `CCOC(=O)c1c(C)[nH]c(C(=O)NCc2ccccc2OC)c1C`, the Potency result was “inactive”.
Turning to `Oc1c(C(c2ccccn2)N2CCOCC2)ccc2cccnc12` (centres undefined), the Potency is 8.91 µM (active).
On the same count and under the same terms, to `CCc1nnc(NC(=O)Cc2cccs2)s1` belongs “inactive”; to `N#CCN(C(=O)COC(=O)C1CC2CCCC(C1)C2=O)c1ccccc1` (centres undefined), “inactive”.
The same measure, in the same setting: under `CCOC(=O)Cc1csc(NC(=O)Nc2ccccc2)n1` stands “inactive”.
The same measure, in the same setting: to `COc1cc(OC)cc(C(=O)OCC(=O)Nc2ccc(F)cc2F)c1` belongs “inactive”.
Take `CC(C)Cn1c(SCC(=O)Nc2ccc(Cl)cc2F)nc(O)cc1=O`: the Potency entry is “inactive”.
The same measure, in the same setting: under `Cc1nnc(SCC(=O)Nc2cccc(N)c2)n1-c1ccccc1` stands “inactive”.
For the molecule `Nc1ccc(Nc2cc(O)c3ncccc3c2)cc1`, the Potency is 11.2 µM (active).
Same read-out and setting: under `O=S(=O)(c1ccccc1)N1CCC(c2ccccc2)CC1` stands “inactive”; under `CCC(CO)Oc1cc(NC(=O)c2cccc3ccccc23)c2ncn(C(C)C)c2c1` (centres undefined), “inactive”.
With `Cc1ccc(S(=O)(=O)NCCC(=O)OCC(=O)N(C)c2ccccc2)cc1`, the Potency result is “inactive”.
Take `CCc1ccc(NC(=O)c2ccc(Cn3cc([N+](=O)[O-])cn3)cc2)cc1`: the Potency result is “inactive”.
The same measure, in the same setting: under `O=c1[nH]c(N2CCOCC2)nc2ccccc12` stands “inactive”; under `Cn1cc[n+](C)c1COc1ccc(C=O)cc1`, “inactive”.
In the case of `O=C(NCCC1CCCCN1S(=O)(=O)c1ccccc1)C(=O)NCC1CCCO1` (centres undefined), the Potency result is “inactive”.
With `Cc1c(OC(C)C(=O)NCC2CCC(C(=O)O)CC2)ccc2c1oc(=O)c1ccccc12` (centres undefined), the Potency result was “inactive”.
As for `O=c1ccc2c(-c3ccccc3S(=O)(=O)O)c3ccc(O)c(O)c3oc-2c1O`, the Potency is 0.251 µM (active).
On to `O=C(N/N=C/c1c(Cl)[nH]c2ccccc12)c1sc2ccccc2c1Cl`, for which the Potency entry was “inactive”.
As to `Clc1ccccc1CSc1nnc(-c2ccco2)c(-c2ccco2)n1`, the Potency was 8.91 µM (active).
For the molecule `COc1ccccc1N1CC(C(=O)NCCN2C(=O)S/C(=C\c3cccnc3)C2=O)CC1=O` (centres undefined), the Potency entry is “inactive”.
As to `Cc1ccc(C2(C)NC(=O)N(CC(=O)N3CC(=O)Nc4ccccc43)C2=O)cc1` (centres undefined), the Potency result is “inactive”.
For the molecule `Oc1ccc(N=Nc2nccs2)c(O)c1`, the Potency is 25.1 µM (active).
The same measure, in the same setting: under `CC(OC(=O)c1ccc([N+](=O)[O-])cc1)C(=O)NCC1CCCCC1` (centres undefined) stands “inactive”.
